High-throughput results deposited in PubChem by National Center for Advancing Translational Sciences (NCATS).
The full list was thinned out, with hits kept by preference.
KDM5B inhibitor – inhibitors of human KDM5B histone demethylase. KDM5B demethylase, FDH-coupled NADH fluorescence (FDH is formaldehyde dehydrogenase). Potency, µM (series often up to 57.7 µM), actives largely listed as inhibitors. hit rate 2.6% among 220,000. AID 1347165; active = well fitted inhibition curve with a large enough effect; note: 0% is about no effect; nearly all actives have a fitted effect of over 70% in size
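Coupled FDH/NAD⁺ fluorescence readout. KDM5BΔAP 200 nM final; compound titration, 10 min RT preincubation; substrate mix 12.5 µM H3K4me3, 25 µM 2-OG, 50 µM Fe(II), 100 µM ascorbate, 0.25 mM NAD⁺, 0.25 U/mL FDH; ΔRFU over 30 min.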
Numbers without * were called inactive; i = inactive. Potency is the fitted concentration of half-maximal effect.

SMILES	KDM5B inhibitor
CN1c2cccnc2CN(C(=O)Nc2ccc(Cl)cc2)CC[C@H]1CO	i
Cc1ccc(C2=NC3(CCN(C(=O)c4ccc(F)c(Cl)c4)CC3)ON2)cc1	i
CCC(=O)N1CCCC(CN2CCN(c3ccccn3)CC2)C1 (stereo not given)	i
O=C(NCCc1ccc(Cl)cc1)c1nc(-c2ccsc2)c2ccccn12	22.4µM*
COc1ccccc1-c1ccc2ncc(Nc3cccnc3OC)n2n1	i
O=C(NCC1CCCCC1)c1ccc2c(c1)N(S(=O)(=O)c1ccccc1)CC2	i
COc1cncc(Nc2ncc(-c3cccc(N(C)C)c3)c3c2OCC3)c1	31.6µM*
c1cncc(-c2cc(-c3cccc4cc[nH]c34)cn3cncc23)c1	35.5µM*
O=C(NCc1ccc(F)cc1)c1nc(-c2ccccc2)c2cnccn12	79.4µM*
CNc1snc(C)c1C(=O)N(C)CCOc1cccc(Cl)c1	i
CN(C)C[C@@H]1CN(C2CCOCC2)C[C@H]1NC(=O)c1ccccc1C(F)(F)F	i
O=C(Nc1ccc(F)c(Cl)c1)C1CCN(C(=O)c2ccc(F)cc2)CC1	i
Cc1ccc(C2=[N+]([O-])C3(CCCC/C3=N\O)N(O)C2(C)C)o1 (stereo not given)	i
CCCCC(CC)C(=O)NCc1cccs1 (stereo not given)	i
O=C(c1ccccc1)N1CCC(n2cc(-c3nc(-c4ccccc4)no3)nn2)CC1	i
COc1cccc(C(=O)NCCc2csc(-c3cccc(F)c3)n2)c1OC	i
[O-][n+]1cn(O)cc1/C=N/O	i
CCC1(C)Cc2nc3sc4c(=O)n(CC(=O)NCc5ccccc5)cnc4c3cc2CO1 (stereo not given)	i
CS(=O)(=O)c1ccc(CN2CCC[C@H]2c2nc(-c3ccnc(N4CCC(C(N)=O)CC4)c3)no2)cc1	28.2µM*
CC1=C(C)C(c2cn(C)c3ccccc23)N(C(C)(C)C)C1=O (stereo not given)	i
O=C(CCc1ncc(-c2ccc(F)cc2F)o1)N1CCN(C(=O)C2CC2)CC1	i
CN1CC(=O)N(C2CCCNC2)Cc2c1ncnc2N1CCN(c2ncccn2)CC1 (stereo not given)	i
C[C@@H]1CN(C2CCN(Cc3cnn(C)c3C3CC3)CC2)C[C@H](C)O1	i
CCCn1c(=O)c2ccc(C(=O)NC(C)CC)cc2n2c(SCc3ccc(F)cc3)nnc12 (stereo not given)	i
C#CCN(C)C[C@@H]1C=C(C)[C@H](Cc2nnc(-c3ccc(C)cc3)o2)C[C@H]1C(C)C	i
SMILES	KDM5B inhibitor
CC(C)N(Cc1cnn(C)c1)C(=O)C1CC(=O)N(c2ccccc2)C1 (stereo not given)	i
O=c1cc(CN2CCCCC2)nc2nc(-c3ccccc3)[nH]n12	i
Cc1cc(C[C@@H]2COC[C@@H]2NC(=O)c2ccc(CSc3ncccn3)o2)on1	i
Cc1cc2c3c(c1)c(-c1ccc([N+](=O)[O-])cc1)cn3C(C)(C)CC2C (stereo not given)	i
CN1CCOc2c(C(=O)NCCc3cnc[nH]3)cc(-c3cccnc3)cc21	i
C#CCN1CCC(C(=O)N(C)Cc2ccc(Br)o2)CC1	i
CC(Sc1nnc(-c2ccccc2F)n1C1CC1)c1ccccc1 (stereo not given)	i
NS(=O)(=O)c1ccc(CCNC(=O)c2cc3n(n2)CC(c2ccc(Cl)cc2)OC3)cc1 (stereo not given)	i
COc1ccccc1NS(=O)(=O)c1cc(-c2n[nH]c(=O)c3ccccc23)ccc1C	i
CCc1cccc(OCCOC(=O)c2cc(C)nc3ccccc23)c1	i
COCCCn1cnc2cccnc21	i
O=C(Nc1ccc(Cl)cc1Cl)c1c[nH]c2cccnc12	i
Cc1[nH]c(SCC(=O)Nc2cccc(S(=O)(=O)N3CCCC3)c2)nc1Cc1ccccc1	i
CC(Oc1ccc(-c2ccccc2)cc1Cl)C(N)=O (stereo not given)	i
COC(=O)C12C3CCC4C5C3C1C5(C(=O)OC)C42 (stereo not given)	i
S=C(NCCSc1ccc(Cl)cc1)Nc1ccc(Nc2ccccc2)cc1	i
CCCCCC/C(=N\NC(N)=O)c1ccccc1	i
CCCN1CCCCC12Cc1ccccc1CN(C(=O)CCCC(=O)O)C2 (stereo not given)	i
Cc1noc(C)c1CS(=O)(=O)c1ccccc1Cl	i
Cc1ccc(CNS(=O)(=O)c2cc3c(cc2C)N(C)CCO3)cc1	i
Cc1nn(CC(O)c2cc(F)ccc2F)c(=O)c2ccccc12 (stereo not given)	i
COc1ccc(N2CCOC3CCN(CCCc4ccccc4)CC3C2=O)cc1 (stereo not given)	i
COCCn1c(-c2ccc(Cl)cc2)n[nH]c1=S	i
CCOC(=O)c1ccc(NC(=O)C2CC(=O)N(c3n[nH]c4ccccc34)C2)cc1 (stereo not given)	28.2µM*
CCNS(=O)(=O)c1cccc(C(=O)N2CCCC2c2ccc(OCC)cc2)c1 (stereo not given)	i
SMILES	KDM5B inhibitor
O=C(Nc1ccc(F)cc1)c1ccc2cc[nH]c2n1	112µM*
O=C(CCCc1c[nH]c2ccccc12)N1CCCC1c1ccc(F)cc1 (stereo not given)	i
CCN(CC)C(=O)CCc1c(C)nn(-c2ccccc2)c1Oc1ccc(F)cc1F	i
COC(=O)C1=C(C)NC(=O)CC1c1cccc(F)c1 (stereo not given)	i
O=C(Nc1ccc(Oc2ccccc2)cc1)O[C@@H]1CO[C@H]2[C@@H]1OC[C@@H]2Nc1nccc(-c2cccs2)n1	i
CCN(C)C(=O)C(C)N1CCc2onc(-c3ccc(-c4ccccc4)cc3)c2C1 (stereo not given)	25.1µM*
COc1ccc(NC(=O)c2cc3n(n2)CC(c2ccc4c(c2)OCO4)OC3)cc1Cl (stereo not given)	25.1µM*
CC(=O)N(Cc1ccccc1)Cc1cc2cc(C)ccc2[nH]c1=O	i
CCCn1c(C)nnc1SCC(=O)Nc1sc2c(c1C#N)CCC(C)C2 (stereo not given)	i
O=C(O)c1ccc(C2CCCN(C(=O)c3cccc(N4CCOCC4)c3)C2)cc1 (stereo not given)	i
O=C(Cn1ccn2nc(-c3ccc(F)cc3)c(CO)c2c1=O)Nc1cccc(C(F)(F)F)c1	22.4µM*
COc1cc(CN(CC2CCCO2)C(=O)COc2ccc(Br)cc2)cc(OC)c1OC (stereo not given)	i
O=C(Nc1ccc(F)cc1)c1ccc2c(c1)CCC2	i
O=C(CCN=C1NS(=O)(=O)c2ccccc21)Nc1cc(Cl)cc(Cl)c1	i
O=C(Cn1cnc2sc3c(c2c1=O)CCC3)NC1CCCc2ccccc21 (stereo not given)	i
COc1ccccc1NC(=O)CN(Cc1ccco1)C(=O)c1cc(=O)c2ccccc2o1	i
O=C(Cc1c[nH]c2ncc(-c3cccnc3)cc12)NC1CCC1	i
Cc1cc2oc(=O)cc(Cn3nc(C)c(C)c(C#N)c3=O)c2cc1C	i
COc1ccc(-c2noc([C@@H]3CCCN3C(=O)c3ccccc3Cl)n2)cc1	i
COc1ccc(-c2ccc3nnc(CNC(=O)COc4ccc(F)cc4)n3n2)cc1	28.2µM*
CCn1ncc(CN(C)C(=O)CC2C(=O)NCCN2C(C)C)c1C (stereo not given)	31.6µM*
COc1cc(=O)n(-c2ccccc2C)nc1C(=O)Nc1cc(Cl)ccc1C	i
O=C(NC1CC1)C(Sc1ccc(Cl)cc1)c1ccccc1 (stereo not given)	i
C=C(C)Cn1c(NCCOC)nc2c1c(=O)n(C)c(=O)n2C	i
CC1(C(=O)NCC2CC2)CCCc2cnc(NCc3ccccc3)nc21 (stereo not given)	35.5µM*
Cc1ccc(C)c(NC(=O)c2cc3c(cc2C)OCCCO3)c1	i
O=C1OC[C@@H]2CCN(Cc3cccnc3)Cc3ccc(F)cc3N12	i
